# This is part of a sample that, as a whole, favours compounds with a hit. Of some 79,000 tested, about 15% had one in any assay. Unmarked numbers belong to inactive results. Active and inactive are the calls of the source. Rule as the data show it: active = growth inhibition above about 70%; inactive = the rest.
# Tests used:
# [1] = NCI Yeast Anticancer Drug Screen. Data for the rad52 strain (AID 147);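 also: 0% = growth of vehicle-treated control cultures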; settings: S. cerevisiae rad52 mutant growth inhibition, stronger effect = higher value
# How it was run: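 Vehicle-treated cultures served as the reference for growth inhibition of compound-exposed yeast bearing a DNA repair mutation.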
# [2] = NCI Yeast Anticancer Drug Screen. Data for the wt1 strain (AID 149);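 also: 0% = growth of vehicle-treated wt1 cultures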; settings: S. cerevisiae wt1 strain (SPY 50644) growth inhibition, stronger effect = higher value
# How it was run: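 wt1 strain grown with compound or vehicle; inhibition taken from the growth difference.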
# [3] = NCI Yeast Anticancer Drug Screen. Data for the rad50EPP+ strain (AID 151);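 also: 0% = growth of vehicle-treated control cultures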; settings: S. cerevisiae rad50 mutant strain, stronger effect = higher value
# How it was run: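 In this screen, rad50EPP+ yeast were exposed to compounds. Growth inhibition was scored against vehicle-treated controls.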
# [4] = NCI Yeast Anticancer Drug Screen. Data for the mgt1 strain (AID 153); settings: S. cerevisiae mgt1 mutant growth inhibition, stronger effect = higher value
# How it was run: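 mgt1 strain exposed; growth vs vehicle control recorded as inhibition.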
# [5] = NCI Yeast Anticancer Drug Screen. Data for the rad50 strain (AID 155);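 also: 0% = growth of vehicle-only cultures of the same strain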; settings: S. cerevisiae rad50 strain growth inhibition, stronger effect = higher value
# How it was run: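 DNA repair mutant yeast, compound exposure, growth read-out; inhibition is taken relative to vehicle.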
# [6] = NCI Yeast Anticancer Drug Screen. Data for the mec2-1 strain (AID 157); settings: S. cerevisiae mec2-1 strain, stronger effect = higher value
# How it was run: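 Vehicle-treated cultures served as reference for growth inhibition of compound-exposed mec2-1 yeast.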
# [7] = NCI Yeast Anticancer Drug Screen. Data for the rad14 strain (AID 159);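 also: 0% = growth of vehicle-treated control cultures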; settings: S. cerevisiae rad14 strain growth inhibition, stronger effect = higher value
# How it was run: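 DNA repair-defective yeast, compound-exposed; % growth inhibition derived by comparison with vehicle-treated controls.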
# [8] = NCI Yeast Anticancer Drug Screen. Data for the sgs1 mgt1 strain (AID 161);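 also: 0% = growth of cultures given vehicle only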; settings: S. cerevisiae sgs1 mgt1 strain, stronger effect = higher value
# How it was run: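 Read-out: growth inhibition vs vehicle controls. Cells: mutant yeast strain deficient in DNA damage repair.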
# [9] = NCI Yeast Anticancer Drug Screen. Data for the CLN2oe strain (AID 163);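 also: 0% = growth of vehicle-only control cultures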; settings: S. cerevisiae CLN2oe strain, stronger effect = higher value
# How it was run: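 Inhibition relative to vehicle-treated yeast is reported. Cells: strain with genetic alteration in cell-cycle control, grown with compound.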
# [10] = NCI Yeast Anticancer Drug Screen. Data for the cln2 rad14 strain (AID 165);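 also: 0% = growth equal to vehicle treated cultures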; settings: S. cerevisiae cln2 rad14 strain, stronger effect = higher value
# How it was run: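 Each compound was tested on cln2 rad14 yeast. Inhibition of growth was calculated against vehicle-exposed controls.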
# [11] = NCI Yeast Anticancer Drug Screen. Data for the bub3 strain (AID 167); settings: S. cerevisiae bub3 mutant strain, stronger effect = higher value
# How it was run: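 In this screen, a yeast mutant lacking normal mitotic checkpoint function is challenged with compound. Relative growth versus vehicle gives the inhibition value.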
# [12] = NCI Yeast Anticancer Drug Screen. Data for the wt2 strain (AID 169);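 also: 0% = growth of vehicle-treated yeast cultures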; settings: S. cerevisiae wt2 strain growth inhibition, stronger effect = higher value
# How it was run: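 Inhibition of yeast growth was determined after compound treatment, normalised to controls receiving only vehicle.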
# [13] = NCI Yeast Anticancer Drug Screen. Data for the mlh1 strain (AID 171);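 also: 0% = growth of vehicle-treated control cultures of the same strain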; settings: S. cerevisiae mlh1 strain growth inhibition, stronger effect = higher value
# How it was run: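 Vehicle-normalised growth inhibition of a repair- or checkpoint-altered yeast strain following compound treatment.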
# [14] = NCI Yeast Anticancer Drug Screen. Data for the sgs1 strain (AID 173);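 also: 0% = growth of vehicle-only control cultures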; settings: S. cerevisiae sgs1 mutant, stronger effect = higher value
# How it was run: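 Screen format: yeast with repair or checkpoint alterations, compound exposure, growth read relative to vehicle.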
# [15] = NCI Yeast Anticancer Drug Screen. Data for the mlh1 rad18 strain (AID 175); settings: S. cerevisiae mlh1 rad18 strain growth inhibition, stronger effect = higher value
# How it was run: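 Vehicle-treated cultures served as the reference for growth inhibition in a yeast strain carrying DNA damage repair alterations exposed to each compound.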
# [16] = NCI Yeast Anticancer Drug Screen. Data for the rad18 strain (AID 177); settings: S. cerevisiae rad18 mutant growth inhibition, stronger effect = higher value
# How it was run: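 Test articles were incubated with altered yeast defective in DNA damage repair. Results are given as inhibition of growth versus vehicle.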
# [17] = at 5.0 µM (retest, dose inferred, filed as 0.5)
# [18] = at 50.0 µM (retest, dose inferred, filed as 5.0)
smiles,measurement,setting,value
Cc1cc(Cl)ccc1NC(=O)/C(Cl)=C1/Sc2ccccc2NC1=O,growth inhibition,[1]; at 1.2 µM,-3%
same,growth inhibition,[1]; at 3.7 µM,-3%
same,growth inhibition,[1]; at 11.0 µM,-2%
same,growth inhibition,[1]; at 33.0 µM,0%
same,growth inhibition,[1]; at 100.0 µM,27%
same,growth inhibition,[2]; at 1.2 µM,-1%
same,growth inhibition,[2]; at 3.7 µM,-3%
same,growth inhibition,[2]; at 11.0 µM,-4%
same,growth inhibition,[2]; at 33.0 µM,-41%
same,growth inhibition,[2]; at 100.0 µM,3%
same,growth inhibition,[3]; at 1.2 µM,1%
same,growth inhibition,[3]; at 3.7 µM,4%
same,growth inhibition,[3]; at 11.0 µM,7%
same,growth inhibition,[3]; at 33.0 µM,8%
same,growth inhibition,[3]; at 100.0 µM,2%
same,growth inhibition,[4]; at 1.2 µM,-2%
same,growth inhibition,[4]; at 3.7 µM,-1%
same,growth inhibition,[4]; at 11.0 µM,-3%
same,growth inhibition,[4]; at 33.0 µM,-5%
same,growth inhibition,[4]; at 100.0 µM,-2%
same,growth inhibition,[5]; at 1.2 µM,2%
same,growth inhibition,[5]; at 3.7 µM,24%
same,growth inhibition,[5]; [17],47%
same,growth inhibition,[5]; at 11.0 µM,29%
same,growth inhibition,[5]; at 33.0 µM,3%
same,growth inhibition,[5]; [18],82% (active)
same,growth inhibition,[5]; at 50.0 µM,72% (active)
same,growth inhibition,[5]; at 100.0 µM,24%
same,growth inhibition,[6]; at 1.2 µM,-1%
same,growth inhibition,[6]; at 3.7 µM,-5%
same,growth inhibition,[6]; [17],24%
same,growth inhibition,[6]; at 11.0 µM,-6%
same,growth inhibition,[6]; at 33.0 µM,-5%
same,growth inhibition,[6]; [18],62%
same,growth inhibition,[6]; at 50.0 µM,56.9%
same,growth inhibition,[6]; at 100.0 µM,16%
same,growth inhibition,[7]; at 1.2 µM,1%
same,growth inhibition,[7]; at 3.7 µM,4%
same,growth inhibition,[7]; at 11.0 µM,5%
same,growth inhibition,[7]; at 33.0 µM,4%
same,growth inhibition,[7]; at 100.0 µM,2%
same,growth inhibition,[8]; [17],36%
same,growth inhibition,[8]; [18],91% (active)
same,growth inhibition,[8]; at 50.0 µM,68.5%
same,growth inhibition,[9]; at 1.2 µM,-8%
same,growth inhibition,[9]; at 3.7 µM,-1%
same,growth inhibition,[9]; at 11.0 µM,-6%
same,growth inhibition,[9]; at 33.0 µM,-7%
same,growth inhibition,[9]; at 100.0 µM,-14%
same,growth inhibition,[10]; [17],23%
same,growth inhibition,[10]; [18],57%
same,growth inhibition,[10]; at 50.0 µM,-5.3%
same,growth inhibition,[11]; at 1.2 µM,-2%
same,growth inhibition,[11]; at 3.7 µM,-2%
same,growth inhibition,[11]; [17],35%
same,growth inhibition,[11]; at 11.0 µM,-3%
same,growth inhibition,[11]; at 33.0 µM,-4%
same,growth inhibition,[11]; [18],91% (active)
same,growth inhibition,[11]; at 50.0 µM,20.2%
same,growth inhibition,[11]; at 100.0 µM,7%
same,growth inhibition,[12]; at 1.2 µM,-2%
same,growth inhibition,[12]; at 3.7 µM,7%
same,growth inhibition,[12]; at 11.0 µM,-2%
same,growth inhibition,[12]; at 33.0 µM,-2%
same,growth inhibition,[12]; at 100.0 µM,2%
same,growth inhibition,[13]; at 1.2 µM,-1%
same,growth inhibition,[13]; at 3.7 µM,-3%
same,growth inhibition,[13]; at 11.0 µM,-3%
same,growth inhibition,[13]; at 33.0 µM,-5%
same,growth inhibition,[13]; at 100.0 µM,0%
same,growth inhibition,[14]; at 1.2 µM,-1%
same,growth inhibition,[14]; at 3.7 µM,2%
same,growth inhibition,[14]; at 11.0 µM,4%
same,growth inhibition,[14]; at 33.0 µM,7%
same,growth inhibition,[14]; at 100.0 µM,31%
same,growth inhibition,[15]; [17],35%
same,growth inhibition,[15]; [18],80% (active)
same,growth inhibition,[15]; at 50.0 µM,69.2%
same,growth inhibition,[16]; at 1.2 µM,0%
same,growth inhibition,[16]; at 3.7 µM,3%
same,growth inhibition,[16]; at 11.0 µM,4%
same,growth inhibition,[16]; at 33.0 µM,6%
same,growth inhibition,[16]; at 100.0 µM,45%
COc1ccc(N=N/C(=N\NC(=O)c2cc(Br)ccc2O)c2ccc(N(CCC#N)CCC#N)cc2OC)cc1,growth inhibition,[1]; at 1.2 µM,29%
same,growth inhibition,[1]; at 3.7 µM,44%
same,growth inhibition,[1]; at 11.0 µM,44%
same,growth inhibition,[1]; at 33.0 µM,57%
same,growth inhibition,[1]; at 100.0 µM,71% (active)
same,growth inhibition,[2]; at 1.2 µM,15%
same,growth inhibition,[2]; at 3.7 µM,17%
same,growth inhibition,[2]; at 11.0 µM,9%
same,growth inhibition,[2]; at 33.0 µM,5%
same,growth inhibition,[2]; at 100.0 µM,51%
same,growth inhibition,[3]; at 1.2 µM,-4%
same,growth inhibition,[3]; at 3.7 µM,-7%
same,growth inhibition,[3]; at 11.0 µM,-11%
same,growth inhibition,[3]; at 33.0 µM,-19%
same,growth inhibition,[3]; at 100.0 µM,24%
same,growth inhibition,[4]; at 1.2 µM,33%
same,growth inhibition,[4]; at 3.7 µM,35%
same,growth inhibition,[4]; at 11.0 µM,24%
same,growth inhibition,[4]; at 33.0 µM,46%
same,growth inhibition,[4]; at 100.0 µM,69%
same,growth inhibition,[5]; at 1.2 µM,46%
same,growth inhibition,[5]; at 3.7 µM,43%
same,growth inhibition,[5]; [17],20%
same,growth inhibition,[5]; at 11.0 µM,49%
same,growth inhibition,[5]; at 33.0 µM,59%
same,growth inhibition,[5]; [18],25%
same,growth inhibition,[5]; at 50.0 µM,45.1%
same,growth inhibition,[5]; at 100.0 µM,82% (active)
same,growth inhibition,[6]; at 1.2 µM,-4%
same,growth inhibition,[6]; at 3.7 µM,-6%
same,growth inhibition,[6]; [17],22%
same,growth inhibition,[6]; at 11.0 µM,-8%
same,growth inhibition,[6]; at 33.0 µM,13%
same,growth inhibition,[6]; [18],24%
same,growth inhibition,[6]; at 50.0 µM,43.4%
same,growth inhibition,[6]; at 100.0 µM,31%
same,growth inhibition,[7]; at 1.2 µM,33%
same,growth inhibition,[7]; at 3.7 µM,26%
same,growth inhibition,[7]; at 11.0 µM,21%
same,growth inhibition,[7]; at 33.0 µM,3%
same,growth inhibition,[7]; at 100.0 µM,45%
same,growth inhibition,[8]; [17],-8%
same,growth inhibition,[8]; [18],69%
same,growth inhibition,[8]; at 50.0 µM,8.9%
same,growth inhibition,[9]; at 1.2 µM,11%
same,growth inhibition,[9]; at 3.7 µM,14%
same,growth inhibition,[9]; at 11.0 µM,24%
same,growth inhibition,[9]; at 33.0 µM,33%
same,growth inhibition,[9]; at 100.0 µM,28%
same,growth inhibition,[10]; [17],-4%
same,growth inhibition,[10]; [18],32%
same,growth inhibition,[10]; at 50.0 µM,30.9%
same,growth inhibition,[11]; at 1.2 µM,28%
same,growth inhibition,[11]; at 3.7 µM,14%
same,growth inhibition,[11]; [17],19%
same,growth inhibition,[11]; at 11.0 µM,16%
same,growth inhibition,[11]; at 33.0 µM,49%
same,growth inhibition,[11]; [18],69%
same,growth inhibition,[11]; at 50.0 µM,43.4%
same,growth inhibition,[11]; at 100.0 µM,68%
